The panel holds about 83,000 compounds, 20% with a hit somewhere; the sample as a whole holds those more often.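 The endpoint reported here, percent growth, reads 100 for growth as untreated, 0 for no net growth and -100 for all cells dead.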 Unmarked numbers belong to inactive results. Calls of active or inactive are those of the source. The calls were made as follows: active = growth percent below 10; inactive = the rest.
Tested on: HOP-62 NSCLC
Assay: NCI-60 one-dose screen, 48 h (100 = growth as untreated, 0 = no growth, -100 = all killed)
Conditions: 10 µM

| SMILES | growth |
| --- | --- |
| Clc1ccc(Nc2ccnc(NCCCNc3ccnc4cc(Cl)ccc34)n2)cc1 | 19.6% |
| Oc1[nH]c2cc(Cl)ccc2c1/C=c1/ccc2c(c1)N=C(c1cc(F)cc(F)c1)N=2 | 25.3% |
| CSc1nn(-c2ccccc2)c2ncnc(Oc3ccccc3)c12 | 96.7% |
| Cc1cc2c(C)c3cc(C)c(N)cc3nc2cc1N | 3.24% (active) |
| CCOC(=O)C1(CC(C)C)CCOC1=O (centres undefined) | 109% |
| COc1ccc(Nc2cc(C)nc(NCCCNc3ccnc4cc(Cl)ccc34)n2)cc1 | 18.7% |
| CCCCCCCCCCCCCCCC(=O)OC1[C@@H](OC(=O)CCCCCCCCCCCCCCC)[C@@H](C(=O)N[C@@H](CCCCN)C(=O)OC)O[C@H]1n1cnc2c(=O)[nH]c(NC(=O)C(C)C)nc21 (some centres undefined) | 104% |
| COc1cc(Nc2ccnc(NCCNc3ccnc4cc(Cl)ccc34)n2)cc(OC)c1 | 79.2% |
| Cc1cc(Nc2ccc(Cl)cc2)nc(NCCCNc2ccnc3cc(Cl)ccc23)n1 | -22.6% (active) |
| COc1cc2cc3c(nc2cc1OC)CCN3Cc1ccc(NC(=O)Nc2cc(C(F)(F)F)cc(C(F)(F)F)c2)cc1 | 97.5% |
| CC(C)=CCc1cc(O)cc2c1OC(C=C(C)C)C1=C2C(=O)C2=C(NCCS2(=O)=O)C1=O (centres undefined) | -12.6% (active) |
| CC(C)=CCc1cc(O)cc2c1OC(C=C(C)C)C1=C2C(=O)C2=C(C1=O)S(=O)(=O)CCN2 (centres undefined) | 35% |
| COc1ccc(Nc2ccnc(NCCNc3ccnc4cc(Cl)ccc34)n2)cc1 | 74.6% |
| Cc1cc(Cl)nc(N(CCCNc2ccnc3cc(Cl)ccc23)Cc2cccs2)n1 | 23.1% |
| COc1cc(Cl)cc(-c2nn(-c3cccc(NC(=O)Nc4cc(C(F)(F)F)cc(C(F)(F)F)c4)c3)cc2-c2ccncc2)c1 | -41.1% (active) |
| CN(C)CCNC(=O)c1cccn2c(=O)c3cc4ccccc4cc3nc12 | -26.8% (active) |
| CC12O[C@H](C[C@@H](O)[C@H]1O)n1c3ccccc3c3c4c(c5c6ccccc6n2c5c31)C(=O)N(CCCN)C4=O | 25.3% |
| CCCCCCCC(C)NCCO (centres undefined) | 99.3% |
| Cc1cc(N(CCCNc2ccnc3cc(Cl)ccc23)Cc2ccc3c(c2)OCO3)nc(N2CCOCC2)n1 | 10.1% |
| COc1cc(-c2nnc(-c3c(-c4ccc(F)cc4)nc4ccccn34)o2)cc(OC)c1OC | 62.9% |

| SMILES | growth |
| --- | --- |
| COc1ccc2c(c1)/C(=C\c1c[nH]c3ccc(OC)cc13)C(=O)N2 | 51% |
| NC(=O)CC1(c2ccccc2)CCCCC1 | 102% |
| COc1ccc(-c2nc3sccn3c2-c2nc3c([nH]2)C(=O)c2ccccc2C3=O)cc1 | 107% |
| Fc1ccc(-c2nnc(-c3c(-c4ccc(F)cc4)nc4ccccn34)o2)cc1 | 78.5% |
| CCN1CCCC1CNC(=O)c1ncc(-c2ccc(C(F)(F)F)cc2)c(NC2CCCCCC2)n1 (centres undefined) | 97% |
| Cc1ccc(Nc2cc(C)nc(NCCCNc3ccnc4cc(Cl)ccc34)n2)cc1 | -12.4% (active) |
| Cn1c([N+](=O)[O-])cnc1/C=C1\Oc2ccccc2C1=O | -10.3% (active) |
| CC12O[C@H](C[C@@H](OC(=O)c3ccccc3)[C@H]1O)n1c3ccccc3c3c4c(c5c6ccccc6n2c5c31)C(=O)NC4=O | 33.4% |
| COc1ccc(-c2nc3ncccn3c2-c2nnc(-c3ccc(F)cc3)o2)cc1 | 106% |
| Nc1ccc2c(c1)C1(CCC2)NC(=O)NC1=O (centres undefined) | 101% |
| COc1cc(OC)cc(-c2cncn2-c2ccc(-c3nc4cc(OC)cc(OC)c4s3)cc2)c1 | 79.7% |
| Clc1ccc2c(NCCCNc3nccc(Nc4ccc(Br)cc4)n3)ccnc2c1 | 1.45% (active) |
| O=C(Nc1cccc(Br)c1)c1cc(=O)[nH]c2ccccc12 | 64.3% |
| COc1cc(Nc2ccnc(NCCCNc3ccnc4cc(Cl)ccc34)n2)cc(OC)c1 | 27.4% |
| CN1CCC(CNc2cc(C3(C(=O)Nc4cc(C(=O)Nc5ccc(Cl)c(C(F)(F)F)c5)ccc4F)CC3)ncn2)CC1 | -47.2% (active) |
| N#Cc1c(C#N)c(SSc2c(C#N)c(C#N)c(N)n2-c2ccccc2)n(-c2ccccc2)c1N | 109% |
| Clc1ccc(Nc2ccnc(NCCNc3ccnc4cc(Cl)ccc34)n2)cc1 | 66.7% |
| Cc1cc(N(CCCNc2ccnc3cc(Cl)ccc23)Cc2ccc3c(c2)OCO3)nc(N2CCCCC2)n1 | -45.1% (active) |
| CCCCN(CCCC)c1cc(C(=O)CCCCCN)c2ccccc2n1 | 110% |
